From the supplement of paper PMC10849652
Targets with a hit are over-represented here; the source holds about 7,900 in all. About 0.6% of all pairs of compound and target were hits.

Key:
Test in all cases: log2 fold change, soluble protein after heating vs DMSO (PISA); higher = thermal stabilisation; K562 cells, 10 uM, 30 min; active = over 0.2 and 3.5 SD of the protein, either way, in both replicates (recomputed)
[1] = compound: C1=CC=C(C=C1)[C@H](COC2=CC3=C(C=C2)NC(=O)N3)NC(=O)C4=CC=CN(C4=O)CC5=CC(=C(C=C5)F)F
Outline: (§1)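 K562 cells at 2×10^6 cells/mL were treated with 10 μM compound for 30 min. Aliquots were heated for 3 min across 48°C-58°C, pooled, and extracted in PBS with 0.5% NP-40 at 4°C; soluble protein was the supernatant after 21,000xg for 90 min. Soluble protein was quantified by TMTpro 16plex LC-MS/MS with channel sums equalised, and reported as log2 fold change in thermal stability against DMSO controls, with values from duplicates.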

[2] = compound: CC1=C(SC2=C1C(=N[C@H](C3=NN=C(N32)C)CC(=O)N)C4=CC=C(C=C4)Cl)C
Outline: as §1

[3] = compound: CC1=C2C(=CC=C1)N=C(N(C2=O)C3=CC=CC=C3C)CN4C=NC5=C(N=CN=C54)N
Outline: as §1

[4] = compound: Cc1sc2c(c1C)C(c1ccc(Cl)cc1)=N[C@@H](CC(=O)OC(C)(C)C)c1nnc(C)n1-2
Outline: as §1

[5] = compound: c1ccc([C@@H]2C[C@H]2NC2CCNCC2)cc1
Outline: as §1

Measured: log2 fold change

UNC119B (UniProt A6NIH7)
Sequence of UniProt A6NIH7 (A6NIH7 whole entry, looked up): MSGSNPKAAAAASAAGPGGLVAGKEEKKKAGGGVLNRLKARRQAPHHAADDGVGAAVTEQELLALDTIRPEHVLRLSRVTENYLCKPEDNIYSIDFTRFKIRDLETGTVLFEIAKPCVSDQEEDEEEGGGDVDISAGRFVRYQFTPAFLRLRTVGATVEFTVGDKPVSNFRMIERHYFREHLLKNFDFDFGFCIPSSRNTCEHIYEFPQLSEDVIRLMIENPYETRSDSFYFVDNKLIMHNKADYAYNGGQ
inactive: [1] -0.093 | [2] -0.013 | [3] 0.094 | [4] -0.016 | [5] -0.009

TRAPPC6B (UniProt Q86SZ2)
Sequence of UniProt Q86SZ2 (Q86SZ2 whole entry, looked up): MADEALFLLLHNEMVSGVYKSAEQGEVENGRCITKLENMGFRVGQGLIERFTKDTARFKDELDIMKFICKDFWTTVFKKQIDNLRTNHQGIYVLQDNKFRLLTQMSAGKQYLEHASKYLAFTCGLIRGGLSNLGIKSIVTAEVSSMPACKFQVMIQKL
inactive: [1] -0.007 | [2] 0.061 | [3] 0.048 | [4] -0.033 | [5] -0.013

UBAP1 isoform 4 (UniProt Q9NZ09)
inactive: [1] 0.021 | [2] 0.005 | [3] 0.129 | [4] -0.171 | [5] -0.072

TMEM173 (UniProt Q86WV6)
Sequence of UniProt Q86WV6 (Q86WV6 whole entry, looked up): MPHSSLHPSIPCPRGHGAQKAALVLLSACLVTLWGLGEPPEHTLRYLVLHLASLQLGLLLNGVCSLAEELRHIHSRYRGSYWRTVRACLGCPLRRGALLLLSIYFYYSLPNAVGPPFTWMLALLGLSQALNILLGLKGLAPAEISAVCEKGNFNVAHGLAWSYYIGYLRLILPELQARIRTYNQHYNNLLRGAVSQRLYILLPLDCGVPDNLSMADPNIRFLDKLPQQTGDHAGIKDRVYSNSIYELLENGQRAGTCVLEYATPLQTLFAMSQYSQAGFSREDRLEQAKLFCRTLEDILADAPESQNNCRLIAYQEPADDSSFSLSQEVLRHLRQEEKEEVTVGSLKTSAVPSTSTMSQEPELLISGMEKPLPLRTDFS
inactive: [1] -0.035 | [2] 0.045 | [3] 0.086 | [4] -0.099 | [5] -0.005

WASHC2C, A0A096LPC5
Sequence of WASHC2C, A0A096LPC5 (A0A096LPC5 whole entry, looked up): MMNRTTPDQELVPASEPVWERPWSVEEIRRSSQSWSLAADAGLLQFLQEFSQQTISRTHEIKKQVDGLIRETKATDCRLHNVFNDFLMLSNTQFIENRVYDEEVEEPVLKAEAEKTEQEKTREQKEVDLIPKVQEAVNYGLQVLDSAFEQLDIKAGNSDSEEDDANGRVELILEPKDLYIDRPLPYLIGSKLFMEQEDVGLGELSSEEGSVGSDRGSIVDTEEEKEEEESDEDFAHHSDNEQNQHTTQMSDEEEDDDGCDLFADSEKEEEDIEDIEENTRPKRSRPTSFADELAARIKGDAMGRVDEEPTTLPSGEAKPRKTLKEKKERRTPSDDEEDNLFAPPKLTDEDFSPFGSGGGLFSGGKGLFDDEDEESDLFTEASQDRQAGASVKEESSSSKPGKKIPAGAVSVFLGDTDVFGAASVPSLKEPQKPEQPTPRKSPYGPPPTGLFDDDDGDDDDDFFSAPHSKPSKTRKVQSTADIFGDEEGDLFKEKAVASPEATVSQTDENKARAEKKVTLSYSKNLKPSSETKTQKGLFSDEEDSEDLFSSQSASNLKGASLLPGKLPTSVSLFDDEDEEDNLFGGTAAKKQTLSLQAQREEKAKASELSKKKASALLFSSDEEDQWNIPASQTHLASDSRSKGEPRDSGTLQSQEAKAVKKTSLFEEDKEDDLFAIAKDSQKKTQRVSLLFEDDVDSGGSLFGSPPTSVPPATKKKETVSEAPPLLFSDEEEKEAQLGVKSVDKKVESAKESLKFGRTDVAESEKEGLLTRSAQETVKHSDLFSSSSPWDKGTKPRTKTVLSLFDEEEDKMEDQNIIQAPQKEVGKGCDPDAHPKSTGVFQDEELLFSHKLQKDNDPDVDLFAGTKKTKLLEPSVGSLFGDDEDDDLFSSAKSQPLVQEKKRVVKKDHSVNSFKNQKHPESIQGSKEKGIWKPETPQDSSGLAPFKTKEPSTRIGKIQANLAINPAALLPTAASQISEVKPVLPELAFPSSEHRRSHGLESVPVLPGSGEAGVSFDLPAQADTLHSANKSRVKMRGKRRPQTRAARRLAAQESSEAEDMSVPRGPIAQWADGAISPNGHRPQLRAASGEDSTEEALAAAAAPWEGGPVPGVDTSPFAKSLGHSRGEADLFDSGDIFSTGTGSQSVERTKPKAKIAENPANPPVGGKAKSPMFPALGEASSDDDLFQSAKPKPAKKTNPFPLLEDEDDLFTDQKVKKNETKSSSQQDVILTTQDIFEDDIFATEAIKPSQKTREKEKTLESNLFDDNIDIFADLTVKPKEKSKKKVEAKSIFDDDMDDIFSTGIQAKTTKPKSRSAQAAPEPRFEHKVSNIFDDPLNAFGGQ
inactive: [1] 0.015 | [2] 0.012 | [3] 0.008 | [4] 0.027 | [5] 0.001

TSEN2 (UniProt Q8NCE0)
Sequence of UniProt Q8NCE0 (Q8NCE0 whole entry, looked up): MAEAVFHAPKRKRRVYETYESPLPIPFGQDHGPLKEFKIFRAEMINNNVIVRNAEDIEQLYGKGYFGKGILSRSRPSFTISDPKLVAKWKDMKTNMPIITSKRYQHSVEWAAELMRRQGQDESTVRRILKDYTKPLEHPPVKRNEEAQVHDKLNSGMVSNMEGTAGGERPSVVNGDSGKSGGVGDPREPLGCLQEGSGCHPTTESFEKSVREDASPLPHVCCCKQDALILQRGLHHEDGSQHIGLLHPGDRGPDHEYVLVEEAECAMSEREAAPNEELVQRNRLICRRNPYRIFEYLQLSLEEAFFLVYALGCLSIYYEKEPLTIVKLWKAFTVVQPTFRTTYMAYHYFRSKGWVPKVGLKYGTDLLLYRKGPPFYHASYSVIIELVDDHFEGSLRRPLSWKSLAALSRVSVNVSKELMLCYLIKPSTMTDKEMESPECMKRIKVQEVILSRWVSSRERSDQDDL
inactive: [1] -0.05 | [2] 0 | [3] 0.044 | [4] -0.027 | [5] 0.03

USP9X (UniProt Q93008)
inactive: [1] -0.049 | [2] 0.028 | [3] 0.057 | [4] 0.012 | [5] -0.007

XPO5 (UniProt Q9HAV4)
Sequence of UniProt Q9HAV4 (Q9HAV4 whole entry, looked up): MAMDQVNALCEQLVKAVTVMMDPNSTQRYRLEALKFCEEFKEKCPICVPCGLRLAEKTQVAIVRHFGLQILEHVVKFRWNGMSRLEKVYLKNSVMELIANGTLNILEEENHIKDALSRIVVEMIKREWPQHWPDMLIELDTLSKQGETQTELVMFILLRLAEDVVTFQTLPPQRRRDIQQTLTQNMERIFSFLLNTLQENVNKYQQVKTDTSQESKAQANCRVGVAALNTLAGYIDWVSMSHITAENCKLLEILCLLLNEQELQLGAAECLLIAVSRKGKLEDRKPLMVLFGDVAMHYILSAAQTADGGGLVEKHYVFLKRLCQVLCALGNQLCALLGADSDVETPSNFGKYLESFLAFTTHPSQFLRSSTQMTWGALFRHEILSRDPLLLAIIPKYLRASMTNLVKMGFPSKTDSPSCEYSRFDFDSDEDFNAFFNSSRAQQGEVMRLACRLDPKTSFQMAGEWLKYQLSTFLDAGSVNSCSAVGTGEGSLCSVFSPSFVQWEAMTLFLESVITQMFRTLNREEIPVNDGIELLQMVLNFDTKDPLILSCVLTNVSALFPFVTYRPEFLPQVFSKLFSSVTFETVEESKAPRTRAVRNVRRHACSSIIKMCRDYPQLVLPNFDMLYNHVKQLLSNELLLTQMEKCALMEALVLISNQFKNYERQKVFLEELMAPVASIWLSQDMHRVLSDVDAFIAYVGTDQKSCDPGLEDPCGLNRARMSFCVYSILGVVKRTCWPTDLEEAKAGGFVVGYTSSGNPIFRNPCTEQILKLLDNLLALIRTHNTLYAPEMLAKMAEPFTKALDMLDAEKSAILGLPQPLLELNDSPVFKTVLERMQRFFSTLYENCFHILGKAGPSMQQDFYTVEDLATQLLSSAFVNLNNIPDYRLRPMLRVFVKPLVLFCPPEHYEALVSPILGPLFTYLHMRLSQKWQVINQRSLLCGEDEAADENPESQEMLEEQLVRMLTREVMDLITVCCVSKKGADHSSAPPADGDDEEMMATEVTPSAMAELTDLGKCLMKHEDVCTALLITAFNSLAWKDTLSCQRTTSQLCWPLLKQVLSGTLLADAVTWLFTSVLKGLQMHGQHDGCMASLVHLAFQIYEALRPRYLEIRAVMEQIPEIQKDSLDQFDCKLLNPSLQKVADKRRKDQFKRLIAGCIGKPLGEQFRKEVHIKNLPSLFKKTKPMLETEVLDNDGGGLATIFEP
inactive: [1] -0.037 | [2] 0.042 | [3] 0.02 | [4] -0.024 | [5] -0.01

USP7 (UniProt Q93009)
Sequence of UniProt Q93009 (Q93009 whole entry, looked up): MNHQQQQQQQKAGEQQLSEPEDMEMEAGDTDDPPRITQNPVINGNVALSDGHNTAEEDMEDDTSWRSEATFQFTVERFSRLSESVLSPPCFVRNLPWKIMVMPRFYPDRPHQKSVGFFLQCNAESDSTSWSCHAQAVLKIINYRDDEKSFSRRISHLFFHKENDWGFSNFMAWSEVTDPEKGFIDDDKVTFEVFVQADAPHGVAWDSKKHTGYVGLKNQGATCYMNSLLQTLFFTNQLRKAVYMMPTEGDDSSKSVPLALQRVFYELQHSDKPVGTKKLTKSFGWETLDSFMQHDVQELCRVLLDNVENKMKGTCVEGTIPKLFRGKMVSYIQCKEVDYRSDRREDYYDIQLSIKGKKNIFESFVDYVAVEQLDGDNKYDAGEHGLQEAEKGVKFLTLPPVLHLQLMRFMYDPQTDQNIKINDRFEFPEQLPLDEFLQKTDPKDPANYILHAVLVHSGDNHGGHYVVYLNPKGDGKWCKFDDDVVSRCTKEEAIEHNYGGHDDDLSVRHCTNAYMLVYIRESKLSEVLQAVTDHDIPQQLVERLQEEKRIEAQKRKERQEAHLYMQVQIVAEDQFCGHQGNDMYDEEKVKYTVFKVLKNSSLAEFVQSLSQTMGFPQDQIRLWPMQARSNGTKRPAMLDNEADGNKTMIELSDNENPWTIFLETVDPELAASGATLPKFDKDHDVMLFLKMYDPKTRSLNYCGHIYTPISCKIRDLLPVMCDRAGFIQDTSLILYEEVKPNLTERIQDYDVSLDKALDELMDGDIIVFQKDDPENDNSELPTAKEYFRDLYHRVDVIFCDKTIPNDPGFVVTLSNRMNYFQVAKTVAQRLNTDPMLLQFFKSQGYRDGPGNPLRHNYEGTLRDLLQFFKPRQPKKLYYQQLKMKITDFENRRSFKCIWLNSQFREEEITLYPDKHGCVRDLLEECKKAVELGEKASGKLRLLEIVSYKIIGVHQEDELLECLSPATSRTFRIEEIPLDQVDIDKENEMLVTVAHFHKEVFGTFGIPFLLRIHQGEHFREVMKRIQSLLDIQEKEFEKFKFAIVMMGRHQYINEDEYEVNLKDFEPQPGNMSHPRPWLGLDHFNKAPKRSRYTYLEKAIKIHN
inactive: [1] -0.165 | [2] 0.026 | [3] 0.09 | [4] -0.01 | [5] -0.062
